In PubChem BioAssay (NCATS):
Where “and” joins values, the source holds several entries; their conditions need not be identical. Equal entries are not always repeated. Inconclusive results are not listed. Some structures have more than one record in an assay (separate samples or runs), and their calls can disagree. Values without a mark were called inactive. Calls of active or inactive are those of the source. Calls come from the whole dose curve; as a rule, active = well fitted inhibition curve with a large enough effect; inconclusive = small, poorly fitted or top-dose-only effect; inactive = flat fitted curve, though single readings scatter.

System: KB-3-1
Test: Cytotoxic Profiling of Annotated Libraries Using Quantitative High-Throughput Screening (AID 1296008); note: nearly all actives have a fitted effect of over 60% in size
Conditions: Five cell lines viability, CellTiter-Glo ATP luminescence, 48-72 h; max response: hits give low values
Excerpt: Cell-based phenotypic screening is a commonly used approach to discover biological pathways, novel drug targets, chemical probes and high-quality hit-to-lead molecules. Many hits identified from high-throughput screening campaign are ruled out through a series of follow-up potency, selectivity/specificity, and cytotoxicity assays. Prioritization of molecules with little or no cytotoxicity for a more in-depth downstream evaluation influence the future direction of projects, so cytotoxicity profiling of the screening libraries at early stage is essential for increasing the likelihood of candidate success. […] For the annotated library, we also examined the primary targets and mechanistic pathways regularly associated with cell death. To our knowledge, this is the first study to use high-throughput screening to profile large libraries for cytotoxicity assessment in both normal and cancer cell lines. In summary, the results generated here constitutes a valuable resource for the scientific community and provides insight on identifying cytotoxic compounds with particular mechanisms of action, and prioritizing compounds with suitable cytotoxicity profile for further evaluation.
A pintool (Kalypsys) was used to transfer 23 nL of compound solution to the 1536-well assay plates. After 48 or 72 hr incubation at 37 degree Celsius, 5% CO2 and 95% humidity, 2.5 uL of CellTiter-Glo (Promega) was dispensed into each well using a dispenser (Aspect Automation, St. Paul, MN) with solenoid valves (Lee Valves, Westbrook CT). Plates were left at room temperature for 10 min before imaging the ATP-coupled luminescence using a ViewLux microplate imager (PerkinElmer, Waltham, MA).
% is set by controls: 0 for no effect and ±100 for the full control effect; potency is the fitted concentration of half-maximal effect.

| SMILES | Potency | max response | outcome |
| --- | --- | --- | --- |
| CCCCOc1cc(C(=O)OCCN(CC)CC)ccc1N | 4.95 µM (active) | 6.85% |  |
| C[C@H]1O[C@H](O[C@H]2[C@H](O)[C@@H](O)[C@@H](O[C@H]3[C@H](O)[C@@H](O)[C@H](O)O[C@@H]3CO)O[C@@H]2CO)[C@H](O)[C@@H](O)[C@@H]1N[C@H]1C=C(CO)[C@@H](O)[C@H](O)[C@H]1O |  | -3.3% |  |
| O=C(O)Cc1sc(-c2ccccc2)nc1-c1ccc(Cl)cc1 |  | -1.67% and -19.6% and -27.8% |  |
| Nc1ccc(S(=O)(=O)NC(=O)c2ccccc2)cc1 |  | 18.9% |  |
| C[C@@H]1CC[C@@]2(OC1)O[C@H]1C[C@H]3[C@@H]4CC[C@H]5C[C@@H](O)CC[C@]5(C)[C@H]4CC(=O)[C@]3(C)[C@H]1[C@@H]2C |  | 1.37% |  |
| O=C1Nc2ccc(Cl)cc2[C@@](C#CC2CC2)(C(F)(F)F)O1 |  | 17.8% and -24.9% |  |
| CN1[C@@H]2CC[C@H]1CC(OC(=O)C(O)c1ccccc1)C2 (stereo not given in full) |  | 3.38% and -1.31% and -10.9% |  |
| CC1(C)Oc2ccc(C#N)cc2[C@@H](N2CCCC2=O)[C@@H]1O |  | -0.98% and -8.03% |  |
| CC(=O)Oc1ccc(C2(c3ccc(OC(C)=O)cc3)C(=O)Nc3ccccc32)cc1 |  | -1.67% and 11.5% |  |
| COc1ccc2c(c1)C(=O)N(CCc1ccc(S(=O)(=O)NC(=O)NC3CCCCC3)cc1)C(=O)C2(C)C |  | 7.8% and -5.8% |  |
| Cc1cccc(C)c1NC(=O)CN(CC(=O)O)CC(=O)O |  | 2.9% |  |
| O=c1cc[nH]c(=S)[nH]1 |  | -6.83% |  |
| COc1cc2[nH]c(=O)[nH]c(=O)c2cc1OC |  | 35.7% |  |
| CS(=O)(=O)c1ccc([C@@H](O)[C@@H](CF)NC(=O)C(Cl)Cl)cc1 |  | -19.8% |  |
| CC1CC(OC(=O)C(O)c2ccccc2)CC(C)(C)N1C (stereo not given) |  | 1.03% and 0.565% |  |
| COc1ccc2cc1Oc1cc3c(cc1OC)CC[N+](C)(C)[C@H]3Cc1ccc(cc1)Oc1c(OC)c(OC)cc3c1[C@@H](C2)[N+](C)(C)CC3 |  | 0.968% |  |
| OCC(CO)N[C@H]1C[C@](O)(CO)[C@@H](O)[C@H](O)[C@H]1O |  | -14.4% |  |
| CC(=O)NC(Cc1ccccc1)C(=O)O (stereo not given) |  | 1.12% and 4.36% |  |
| CC(C)(C)NCC(O)COc1ccc(NC(=O)NC2CCCCC2)cc1 (stereo not given) |  | 0.958% |  |

| SMILES | Potency | max response | outcome |
| --- | --- | --- | --- |
| CCN(CC)CCCC(C)Nc1c2ccc(Cl)cc2nc2ccc(OC)cc12 (stereo not given) |  | -7.27% |  |
| O=C1NS(=O)(=O)c2ccccc21 |  | 20.6% |  |
| O=c1[nH]cnc2c1ncn2[C@@H]1O[C@H](CO)[C@@H](O)[C@H]1O |  | 7.98% | inactive |
| CC[N+](CC)(CC)CCOc1ccc(/C=C/c2ccccc2)cc1 |  | -18.6% and -29.7% |  |
| CC1(C)[C@@H]2CC[C@@]1(C)C(=O)C2 |  | -13.1% |  |
| [O-][n+]1cccc(CO)c1 |  | 4.61% |  |
| CCCCc1ncc(/C=C(\Cc2cccs2)C(=O)O)n1Cc1ccc(C(=O)O)cc1 |  | -5.45% and 6.97% |  |
| Cc1ccc(C(C)C)cc2c(C)ccc1-2 |  | -19.4% |  |
| CCCCN1CCCC[C@H]1C(=O)Nc1c(C)cccc1C |  | 2.43% | inactive |
| CCOC(CN1CCN(CC(C)C(=O)c2ccccc2)CC1)c1ccccc1 (stereo not given) |  | 0.981% and -11.3% |  |
| CCOC(=O)c1ccc(O)cc1 |  | -4.79% |  |
| CCOC(=O)[C@H](CCc1ccccc1)N[C@@H](C)C(=O)N1C(=O)N(C)C[C@H]1C(=O)O |  | 5.5% and 4.49% |  |
| O=C(O)[C@H](O)c1ccccc1 |  | 5.08% |  |
| CC(O)CN(CCN(CC(C)O)CC(C)O)CC(C)O (stereo not given) |  | -16.3% |  |
| NC(=O)NNc1ccccc1 |  | 13.6% and -2.9% |  |
| CCCCCCCCCCCCCCCC(=O)NCCO |  | -1.52% |  |
| NC(=O)NC(=O)Cc1ccccc1 |  | 5.24% |  |
| COc1cc(C)c(Cc2cnc(N)nc2N)cc1OC |  | 7.84% |  |
